A selection: hits, their analogues and other compounds. The true share with any hit is near 4.5%.
CSC inhib: blocks cancer stem cells; cancer stem cell-like cells viability, luminescence; 1.1% of 300,000 active; inhibition, % at 7.5 µM; in the data active means inhibition above about 75%; tested in HMLE shEcad cells
aSyn UTR inh: 5' untranslated region of α-synuclein, MLPCN primary screen; alpha-synuclein 5'UTR reporter, inhibitor activity; inhibition, % (tested at 7.5 µM); 0.82% of 300,000 active; in the data active means inhibition above about 60%;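 further: H4 neuroglioblastoma cells stably carrying SNCA 5'UTR luciferase fusion; 0% = DMSO wells and 100% = positive control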
Jurkat NFkB inh: lowers PMA/ionomycin-induced NF-kB signal in Jurkat cells. PMA/ionomycin-induced NF-kB luciferase reporter, luminescence. inhibition, % at 4 µM. 0.53% of 330,000 active; in the data active means inhibition above about 50%
697 NFkB inh: inhibitors of the PMA/ionomycin-induced NF-kB reporter in 697 B cells | 0.33% of 330,000 active | inhibition, % at 4 µM | 697 B-cell NF-kB luciferase reporter, 16 h; in the data active means inhibition above about 35%
Gli-Sufu antag: blocks Gli-Sufu signaling in a luciferase reporter; 0.74% of 340,000 active; Sufu-KO-LIGHT fibroblasts, Gli luciferase reporter luminescence; inhibition, % at 5 µM;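 active means inhibition above about 55%, limit read from the data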;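 further: 0% = DMSO-treated cells and 100% = wells with medium but no cells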
Mdm2-MdmX inh: disrupts the human Mdm2-MdmX interaction. 3% of 330,000 active. SaOS-2 split-luciferase Mdm2/MdmX complementation, luminescence. inhibition, % at 8 µM. O15151+Q00987;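 active means inhibition of at least 50% at 8 µM in the primary screen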
Target sequence (O15151 whole entry, looked up): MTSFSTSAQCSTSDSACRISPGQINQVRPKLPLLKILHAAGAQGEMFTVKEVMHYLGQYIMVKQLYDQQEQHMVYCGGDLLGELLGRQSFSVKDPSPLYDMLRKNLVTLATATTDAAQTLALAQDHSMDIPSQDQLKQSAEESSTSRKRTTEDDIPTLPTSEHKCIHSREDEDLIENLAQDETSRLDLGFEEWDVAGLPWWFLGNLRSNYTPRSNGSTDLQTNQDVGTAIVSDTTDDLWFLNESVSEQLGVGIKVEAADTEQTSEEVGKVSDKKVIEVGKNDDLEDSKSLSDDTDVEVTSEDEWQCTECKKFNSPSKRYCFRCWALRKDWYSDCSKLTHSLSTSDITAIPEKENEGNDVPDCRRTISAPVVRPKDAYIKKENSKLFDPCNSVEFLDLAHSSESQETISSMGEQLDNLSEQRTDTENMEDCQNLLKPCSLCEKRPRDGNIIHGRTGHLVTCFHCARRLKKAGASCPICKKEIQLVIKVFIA
Target sequence (Q00987 whole entry, looked up): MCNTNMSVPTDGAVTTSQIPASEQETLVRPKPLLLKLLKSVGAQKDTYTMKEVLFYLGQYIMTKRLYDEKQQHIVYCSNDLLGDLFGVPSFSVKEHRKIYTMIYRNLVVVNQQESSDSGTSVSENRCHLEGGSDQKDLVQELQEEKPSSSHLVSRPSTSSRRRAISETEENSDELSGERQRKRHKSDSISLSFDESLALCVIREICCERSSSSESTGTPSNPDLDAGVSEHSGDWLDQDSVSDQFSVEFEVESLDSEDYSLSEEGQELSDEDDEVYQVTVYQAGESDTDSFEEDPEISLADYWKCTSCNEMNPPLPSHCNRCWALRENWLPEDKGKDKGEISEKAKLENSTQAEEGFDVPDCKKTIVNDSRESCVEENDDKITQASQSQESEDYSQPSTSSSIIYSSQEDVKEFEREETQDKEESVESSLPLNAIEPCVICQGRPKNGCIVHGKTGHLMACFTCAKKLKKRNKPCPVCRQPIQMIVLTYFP
Jurkat NFkB conf: lowers PMA/ionomycin-induced NF-kB signal in Jurkat cells. inhibition, % at 4 µM. shares compounds with Jurkat NFkB inh. 27% of 2,700 active. Jurkat NF-kB luciferase, 16 h;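 active means inhibition reaching about 45% at 4 µM in either replicate, limit read from the data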;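 further: plate controls were PMA/ionomycin stimulated DMSO wells for no effect and unstimulated DMSO wells for full effect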
697 NFkB conf: lowers PMA/ionomycin-induced NF-kB signal in 697 B cells; 35% of 2,000 active; inhibition, % at 4 µM; 697 B-cell NF-kB luciferase, 16 h; shares compounds with 697 NFkB inh; in the data active means inhibition mostly above about 28%, no sharp cut-off; inactive means mostly below about 22%
Mdm2 MdmX conf: confirmation of human Mdm2/MdmX interaction inhibitors. AID 489028. shares compounds with Mdm2-MdmX inh. 55% of 10,000 active. inhibition, % at 8 µM. Mdm2-MdmX binding, luminescent assay; in the data active means inhibition above about 40%
FLuc counter: full-length luciferase inhibition in Mdm2/MdmX counter-screen; shares compounds with Mdm2-MdmX inh; 77% of 6,200 active; inhibition, % at 8 µM; AID 504607; SaOS-2 full-length luciferase counterscreen, luminescence;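 active means mean inhibition at 8 µM reaching about 37%, which flags the compound as non-specific, limit read from the data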;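 further: p53-null SaOS-2 cells with luciferase driven by a doxycycline-inducible promoter; compound on cells about two nights before reading with doxycycline added after day one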
Gli-Sufu confirm: Gli-SUFU antagonism confirmation, single concentration; 40% of 2,500 active; AID 602428; Sufu-KO-LIGHT cells, Gli luciferase reporter, luminescence; shares compounds with Gli-Sufu antag; inhibition, % at 5 µM;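 active means mean inhibition at 5 µM reaching about 45%, limit read from the data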;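 further: plate controls were DMSO-treated cells for no effect and wells lacking cells for full effect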
SufuKO cytotox: counter-screen for Gli-SUFU antagonists: cytotoxicity. shares compounds with Gli-Sufu antag. Sufu-KO-LIGHT cells cytotoxicity, ATP luminescence. cytotoxicity, % at 5 µM. 32% of 2,500 active. AID 651994;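 active means mean cytotoxicity at 5 µM above about 25%, limit read from the data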;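 further: cells exposed to compound overnight for roughly 16 to 18 hours; plate controls were DMSO wells with cells for no effect and medium without cells for full effect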
Wnt3a cs: inhibits Wnt3a reporter, counter-screen for Gli-SUFU antagonists. AID 651995. inhibition, % at 6.25 µM. 20% of 2,500 active. shares compounds with Gli-Sufu antag. Wnt-LIGHT cells, Wnt3a-driven luciferase reporter, luminescence;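 active means mean inhibition above about 25%, limit read from the data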
Active calls of the source: *; · = not tested or not shown.

SMILES	CSC inhib	aSyn UTR inh	Jurkat NFkB inh	697 NFkB inh	Gli-Sufu antag	Mdm2-MdmX inh	Mdm2 MdmX conf	FLuc counter	others
O=C(c1cc(C(=O)NCc2ccccc2)c(=O)n(Cc2ccccc2)c1)c1cc(Cl)ccc1O	49	42	11	-14	11	56*	29	·
O=C(CCC(=O)N1C[C@H]2C[C@@H](C1)c1cccc(=O)n1C2)NCc1ccccc1	-2	36	10	11	-1	-4	·	·
CN(C)c1ccc(C=C(C#N)C#N)cc1	2	-1	-8	-25	-5	28	·	·
O=C1NC2C(=CC(O)C(O)C2O)c2cc3c(cc21)OCO3 (centres undefined)	·	·	·	·	71*	·	·	·	Gli-Sufu confirm=70*;SufuKO cytotox=3;Wnt3a cs=102*
CNC(=O)c1cccn(Cc2ccc(C(F)(F)F)cc2)c1=O	12	36	6	50*	42	56*	26	·	697 NFkB conf=61*
C=CCOC(=O)COc1cc(C)cc2oc(=O)c3c(c12)CCC3	-8	11	13	40*	-2	21	·	·	697 NFkB conf=32*
COc1ccc(C[C@H]2NC[C@H](O)[C@H]2OC(C)=O)cc1	79*	112*	100*	100*	87*	98*	98*	5	Jurkat NFkB conf=99*;697 NFkB conf=94*;Gli-Sufu confirm=92*;SufuKO cytotox=75*;Wnt3a cs=104*
O=C1NC(=O)N(Cc2ccc(F)cc2)C(=O)/C1=C\C=C\c1ccco1	13	-270	-2	-6	-1	9	·	·
Cc1cccc(-n2c(/C=C/c3ccc([N+](=O)[O-])o3)nc3ccccc3c2=O)c1	89*	-212	25	-29	72*	94*	57*	42*	Gli-Sufu confirm=63*;SufuKO cytotox=31*;Wnt3a cs=22
Cn1cnc([N+](=O)[O-])c1Sc1ccc([N+](=O)[O-])cc1	7	-66	20	36*	10	1	·	·	697 NFkB conf=43*
COc1cc2c3c(c1OC)Oc1ccc(cc1)C[C@H]1c4c(cc(OC)c(OC)c4Oc4ccc(cc4)C[C@@H]3N(C)CC2)CCN1C	·	·	9	-27	65*	100*	74*	35	Gli-Sufu confirm=20;SufuKO cytotox=-5;Wnt3a cs=-1
CC(C)(C)c1cc(C=C(C#N)C#N)cc(C(C)(C)C)c1O	81*	·	55*	-290	88*	96*	94*	12	Jurkat NFkB conf=73*;697 NFkB conf=-106
CC1=C(O)C(=O)C=C2C1=CC=C1C2(C)CCC2(C)C3CC(C)(C(=O)O)CCC3(C)CCC12C (centres undefined)	·	·	·	·	22	·	·	·
COC(=O)C1=C(c2ccc(F)cc2F)C[C@@H]2CC[C@H]1N2C(=O)N1CCCCC1	4	·	-3	21	0	17	·	·
CCCCCCn1c(=O)c(C(=O)Nc2cnccn2)c(O)c2ccccc21	41	67*	-17	-16	78*	61*	52*	46*	Gli-Sufu confirm=79*;SufuKO cytotox=-7;Wnt3a cs=30*
Fc1ccc(C(OCCN2CCCC2)c2ccc(F)cc2)cc1	·	-7	2	-5	12	-7	·	·
Cc1ccc(N2C(=O)NC(=O)/C(=C/C=C/c3ccco3)C2=O)cc1	79*	-76	-3	-24	10	54*	32	·
CCOC(=O)[C@@]12C(=O)C(=O)N[C@]1(c1ccccc1)C1OCCCC12 (some centres undefined)	-7	-2	-5	26	-1	31	·	·
Cc1cc(/C=C2\C(=O)NC(=O)N(C)C2=O)c(C)n1-c1ccc2c(c1)OCO2	3	3	17	7	69*	20	·	·	Gli-Sufu confirm=23;SufuKO cytotox=-1;Wnt3a cs=-20
CCCCn1c(=O)c(C(=O)Nc2ccc(C)cn2)c(O)c2ccccc21	-24	-11	0	5	5	19	·	·
CCOC(=O)c1ccc(-[n+]2c(-c3ccccc3)cc(-c3ccccc3)cc2-c2ccccc2)cc1	11	-38	26	-36	47	93*	61*	24
COc1ccc(C2=NCc3nnc(C)n3-c3ccc(Cl)cc32)cc1Cl	37	6	-31	45*	32	65*	28	·	697 NFkB conf=35*
CCCCCOc1ccc(C)cc1CN(CCCl)CCCl	-8	-13	-2	-58	26	-13	·	·
COc1cc(CNCCc2c[nH]c3ccccc23)cc(OC)c1	14	9	15	-4	7	-1	·	·
COc1cc2c(cc1OC)-c1c(OC)c(OC)c(OC)c3ccnc(c13)C2=O	37	104*	36	-17	12	72*	44*	24
SMILES	CSC inhib	aSyn UTR inh	Jurkat NFkB inh	697 NFkB inh	Gli-Sufu antag	Mdm2-MdmX inh	Mdm2 MdmX conf	FLuc counter	others
Cn1c(=O)cc(OCC(=O)N2CCC3(CC2)OCCO3)c2ccccc21	1	9	15	42*	9	21	·	·	697 NFkB conf=40*
CC12CCC(=O)C=C1CC(O)C1C2CCC2(C)C1CCC2(C)O (centres undefined)	·	·	·	·	1	·	·	·
COc1ccc2c(c1)/C(=C/c1cnc[nH]1)C(=O)N2	33	-62	55*	-182	-23	85*	72*	32	Jurkat NFkB conf=42
Cc1nc(SCc2c(Cl)cccc2Cl)nc(OC(=O)N(C)C)c1C	4	18	7	-12	25	17	·	·
C/C=C(\C)C(=O)OC1C(C)=C2C(C1OC(=O)CCCCC)C(C)(OC(C)=O)CC(OC(=O)CCC)C1(O)C2OC(=O)C1(C)O (centres undefined)	101*	108*	12	-262	·	82*	64*	24	697 NFkB conf=-296
N#CC1c2ccccc2-n2nncc2CN1C(=O)CCc1ccccc1 (centres undefined)	·	·	·	·	-32	·	·	·
COc1ccc(CN2CCN(C(=O)COc3cccc(C)c3)CC2)c(OC)c1	·	10	·	·	-11	·	·	·
S=P(NCCSCc1ccccc1)(N1CC1)N1CC1	·	·	·	·	6	·	·	·
O=C1NC2C(=CC(O)C(O)C2O)c2cc3c(c(O)c21)OCO3 (centres undefined)	·	·	·	·	84*	·	·	·	Gli-Sufu confirm=92*;SufuKO cytotox=78*;Wnt3a cs=104*
COC(=O)[C@@H]1C[C@H]1[C@@H](NP(=O)(c1ccccc1)c1ccccc1)c1ccccc1	7	-10	2	25	20	56*	40*	63*
